Assay outcomes as filed in PubChem BioAssay.
Sfp inh – Sfp phosphopantetheinyl transferase inhibition; Potency, µM, for the others: largest response in the series, negative = inhibition, hits mostly inhibitors; 3.5% of 310,000 active; Biochemical Sfp PPTase activity, qHTS;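 further: the enzyme is Sfp with the accession as filed and its product quenches rhodamine fluorescence; 0% = enzyme reaction without inhibitor and -100% = no enzyme wells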
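With Hepes-Na pH 7.6 buffer containing 10 mM MgCl2, Sfp (15 nM) modified BHQ-2-YbbR (12.5 uM) using rhodamine-CoA (5 uM). Two reads 30 minutes apart at 525/598 nm yielded each well's rate.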
HP1b chromo inh – inhibitors of HP1-beta chromodomain binding to methylated histone tails; AID 540317; 0.56% of 390,000 active; P83916; Potency, µM (doses to about 114 µM), inactives show top-dose activity change, negative = inhibition, hits mostly inhibitors; AlphaScreen HP1-beta / biotin-H3K9me3 peptide binding; further: nearly all actives have a fitted effect of over 70% in size
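Compound inhibition of the preformed complex between 50 nM HP1-beta and 50 nM biotinylated H3K9me3 peptide was read by AlphaScreen. Buffer was PBS pH 7.4 with 0.01% Tween-20. Incubations ran 30 min at room temperature, with 10 ug/mL donor/acceptor beads.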
G9a block – blocks human histone lysine methyltransferase G9a | Q96KQ7 | G9a H3K9 monomethylation, AlphaScreen, 2 h | Potency, µM (top dose mostly 102 µM), for the others: at the highest dose activity, negative = inhibition, hits mostly inhibitors | 8.8% of 350,000 active | AID 504332; further: on the % scale 0 is the no-effect control and ±100 the full control effect; nearly all actives have a fitted effect of over 75% in size
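G9a (20 nM) preincubated 15 min RT with compounds, then 500 nM biotinylated H3K9 peptide and 20 uM SAM added; 2 h RT reaction. Monomethyl-H3K9 product detected by AlphaScreen with anti-H3K9me1 antibody, streptavidin donor and anti-rabbit IgG acceptor beads.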
JMJD2A Tudor – JMJD2A Tudor domain (human) inhibition; AlphaScreen JMJD2A-Tudor / H3K4me3 peptide binding; Potency, µM (titrated, usually from 114 µM), without a hit: top-dose activity change, negative = inhibition, most hits filed as inhibitors; 4.4% of 390,000 active; further: on the % scale 0 is the no-effect control and ±100 the full control effect; nearly all actives have a fitted effect of over 50% in size
BAZ2B inh – BAZ2B (human) inhibition | AID 504333 | Q9UIF8 | 4.4% of 360,000 active | Potency, µM (top dose mostly 114 µM), without a hit: at the top dose activity change, negative = inhibition, actives largely listed as inhibitors | AlphaScreen BAZ2B-H3K14Ac peptide displacement; further: on the % scale 0 is the no-effect control and ±100 the full control effect; nearly all actives have a fitted effect of over 60% in size
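AlphaScreen displacement: compounds (up to 110uM) incubated 30 min at room temperature with a preformed 50 nM BAZ2B/50 nM biotinylated H3K14Ac peptide complex in PBS pH 7.4 with Tween-20. Donor and acceptor beads at 10 ug/mL final added, 20 min light-protected before reading.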
Starred values were filed as active, the others as inactive; ? = inconclusive; . = not tested or not shown; ! = not active in a repeat; [ ] = remark or other dose. An excerpt weighted towards active compounds, which were near 12% of everything screened. The call rests on the fitted dose curve; in most records, active means well fitted curve in the direction sought with a large enough effect; inconclusive means small, poorly fitted or top-dose-only effect, or another doubt; inactive means no such curve, though single readings can be large; an effect the other way counts as inactive or inconclusive. Potency means the concentration at half of the fitted maximal effect.

SMILES | Sfp inh | HP1b chromo inh | G9a block | JMJD2A Tudor | BAZ2B inh
N#Cc1nc(COc2ccc(-c3ccccc3)cc2)oc1N1CCC(C(N)=O)CC1 | . | 10% | . | -30% | .
S=C1Cc2ccccc2C(c2ccc(Cl)cc2)N1 (stereo not given) | 11% | ? | ? | ? | ?
Cc1nc(SCC(=O)NC2CCS(=O)(=O)C2)c2c3c(sc2n1)CCCC3 (stereo not given) | . | 20% | 50µM* | -11% | 4%
CCc1c(C(=O)Nc2cc(C(=O)OC)ccc2C)csc1C | 10% | 21% | -1% | -11% | 1%
COc1ccc(N2CCN(C(=O)C3CCCN(S(=O)(=O)c4ccc(C)cc4)C3)CC2)cc1 (stereo not given) | 2% | ? | ? | -30% | 40µM*
COCCNC(=O)c1onc(CSc2cc(C)cc(C)c2)c1C(=O)O | 9% | 29% | 52%[0.501 µM] | -7% | -10%
Cc1ccc(NC(=O)CN2C(=O)COc3ccc(S(=O)(=O)N4CCCCC4)cc32)cc1N(C)C | . | 14% | -39%[59 µM] | -25% | -39%
O=C(N/N=C/c1cccnc1)c1ccccc1OCc1cccc(Br)c1 | -3% | 37% | -31% | -2% | .
O=C(CCS(=O)(=O)c1ccccc1)NC12CC3CC(CC(C3)C1)C2 | 15% | 28% | 11% | -9% | 7%
Cc1cc2oc(=O)cc(CN3CCN(Cc4ccccc4)CC3)c2cc1Cl | -8% | 12% | -20%[59 µM] | -8%[11.4 µM] | -31%
Cc1ccc2oc(C(=O)N(Cc3ccccc3)C3CCS(=O)(=O)C3)c(C)c2c1 (stereo not given) | -3% | 21% | . | -20% | -23%
C/C=C(/C)C(=O)O[C@@H]1c2c(ccc3ccc(=O)oc23)OC(C)(C)[C@@H]1OC(=O)/C(C)=C\C | 16% | 36% | -9% | -9% | -1%
COCc1ccc(CN2CCC(N3CCC(C(=O)N4CCCC4)CC3)CC2)o1 | 5% | 39% | . | 5% | 2%
CC1CCCC(C)N1/N=C/c1ccc(N(C)C)cc1 (stereo not given) | 0% | -10% | 40µM* | -30% | -27%
Cc1ccc2c(c1)NC(=O)c1cccnc1O2 | . | 43% | -1%[59 µM] | 0% | 4%
O=C(/C=C/c1ccco1)N(Cc1ccc(Cl)cc1)C1CCS(=O)(=O)C1 (stereo not given) | 25µM* | -13% | 45µM* | -20% | -28%
CN(CC(=O)Nc1ccc(N2CCOCC2)cc1)C(=O)c1cn(-c2ccccc2)nc1-c1ccccc1 | . | 14% | ? | 2% | -12%
CCOc1ccc2nc(/N=C/c3c(C)[nH]n(-c4ccccc4)c3=O)sc2c1 | 10µM* | ? | 25µM* | -14% | 0%
Cc1ccc(S(=O)(=O)N(C)C)cc1NC(=S)NNC(=O)C(N)=O | 22% | 37% | 45µM* | -24%[11.4 µM] | -25%
COc1ccccc1-c1nnc2n1N=C(C)CS2 | 7% | 34% | 20µM* | 56µM* | -3%
COc1ccc(CNC(=O)c2cc(S(=O)(=O)N3CCCCC3)ccc2Cl)cc1OC | . | -1% | . | -7% | .
C(=NN1CCCCCC1)c1ccccc1 | . | -33% | . | ? | .
O=C(Nc1ccccc1)C(Cc1cccs1)c1nn[nH]n1 (stereo not given) | -8% | 40% | -35%[59 µM] | -15% | -25%
COc1ccc(Nc2cc(C(=O)NCc3ccco3)c3ccccc3n2)c(OC)c1 | -11% | -24% | ? | ? | 50µM*
CCCOc1ccc(C(=O)NC(=S)NCc2cccnc2)cc1 | -2% | 7% | 45µM* | -21% | ?
SMILES | Sfp inh | HP1b chromo inh | G9a block | JMJD2A Tudor | BAZ2B inh
Cc1cc(S(=O)(=O)N(Cc2ccccn2)Cc2ccco2)ccc1-n1cnnn1 | 7% | 11% | 25µM* | -27% | ?
Cc1cccc(C)c1NC(=S)Nc1c(C)n(C)n(-c2ccccc2)c1=O | 7% | 34% | 0.79µM* | -19% | -7%
CC1CCN(Cc2ccc(NC(=O)CC3Oc4ccccc4NC3=O)cc2)CC1 (stereo not given) | -25% | 34% | 50µM* | -27% | 9%
O=Nc1c(-c2c(O)[nH]c3cc(Br)ccc23)[nH]c2ccccc12 | -18% | 4µM* | 8.4µM* | 3.2µM* | 4µM*
O=C(CNC1=NCCC1)c1ccc(Cl)cc1 | -14% | 28% | 28µM* | -10% | 3%
N#CCCN(C(=O)COC(=O)c1ccc2ccccc2n1)c1ccccc1 | . | 23% | 8%[2.33 µM] | -8% | -4%
O=C(O)c1ccc(OC(F)(F)C(F)C(F)(F)F)cc1 (stereo not given) | 14% | 58% | -8% | -7% | -9%
CCOCCCn1c(SCC(=O)Nc2ccc(OC)cc2)nc2ccccc2c1=O | 50µM* | -21% | 32µM* | 0% | 0%
COc1ccccc1Nc1nc(N)nc(CN2CCCCC2)n1 | -4% | 7% | ? | -17% | -38%
COc1ccc(CN2CCN(c3ccccn3)CC2)c(OC)c1C | ? | ? | . | 56µM* | 50µM*
Cc1ccccc1OCC(=O)NCCN1CCCC1 | -9% | 50% | ? | -16% | ?
CCc1cc(=O)oc2cc(C)c(CN3CCCCC3)c(O)c12 | -18% | -32% | -25%[59 µM] | 56µM* | 20µM*
CN1CCN(c2ccccc2NC(=O)c2cccc([N+](=O)[O-])c2)CC1 | 9% | 4% | ? | -34% | -19%
COc1ccc(N2CC(C(=O)NC3=NCCS3)CC2=O)cc1 (stereo not given) | 9% | 18% | ? | -5% | ?
COc1cccc(NC(=O)c2nnn(Cc3cccc(C(F)(F)F)c3)c2N)c1 | . | 12% | -5%[59 µM] | -3% | -37%
Cc1nc(Cl)c(C(=O)NCc2ccccc2)c(C)c1Cl | 16% | 23% | -10%[12.7 µM] | -13% | -3%
CCNC(=O)NC(=O)COC(=O)CCCc1nc2ccccc2s1 | -12% | 46% | 2% | -6% | -33%
CCOc1ccccc1NC(=O)c1cnc2n(c1=O)CCS2 | 2% | 29% | 79µM* | 1% | -2%
FC(F)(F)c1ccccc1C1C2=C(Nc3ncnn31)c1ccccc1CCC2 (stereo not given) | 28µM* | . | ? | . | -21%
O=C(NC1CCCC1)c1ccc(CSc2nc3ccncc3n2Cc2ccc(F)cc2)cc1 | 1% | 20% | 45µM*! | -24% | -4%
O=c1cc(N2CCOCC2)[nH]c(=O)n1Cc1ccc(F)cc1 | -9% | 34% | -12% | -1% | 12%
CCn1c(C(=O)N2CCC(C(=O)NCCCSC3CCCCC3)CC2)cc2sccc21 | 9% | 3% | 40µM* | ? | ?
